Measured values published in PubChem BioAssay.
Inconclusive results are not listed. Activity calls are given as the source filed them.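 The calls were made as follows, unless noted: active = binding below the plate cutoff, the plate median minus 3 SD, with a reading above zero; inconclusive = below the plate cutoff but reading exactly zero; inactive = the rest.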

What was measured:
[1] = rapamycin-like changes in RPL19A-GFP expression – cell-based, S. cerevisiae, multiplex flow cytometry, primary screen (AID 1862; in the data active = percent of DMSO control GFP below about 86%;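 also: lower values mimic rapamycin by blocking the RPL19A rise seen in DMSO cells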); settings: S. cerevisiae RPL19A-GFP strain, flow cytometry fluorescence, 3 h; at 10 µM; stronger effect = lower value
[2] = TOR pathway GLN3 branch reporter MEP2-GFP changes – S. cerevisiae, multiplex flow cytometry, primary screen (AID 1867;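 active = GFP response, as percent of the DMSO control, above the screen-wide mean plus 3 SD, about 139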;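 also: median GFP channel fluorescence of barcode-gated MEP2-GFP cells measured by flow cytometry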); settings: S. cerevisiae MEP2-GFP strain, 3 h, at 10 µM, stronger effect = higher value, 100% means same as DMSO wells
[3] = TOR pathway RTG branch CIT2 reporter changes – S. cerevisiae, GFP fusion, multiplex flow cytometry, primary screen (AID 1870;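 active = percent response above a set limit, the screen-wide mean plus 3 SD, cut at about 130% in these data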;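 also: barcoded CIT2-GFP strain pooled with four other GFP strains with rapamycin as positive control; median GFP fluorescence per well over plate mean of DMSO wells so 100% = DMSO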); settings: S. cerevisiae CIT2-GFP expression, 3 h, at 10 µM, stronger effect = higher value
[4] = TOR pathway LAP4-GFP level changes – S. cerevisiae, multiplex flow cytometry, primary screen (AID 1873;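 active = GFP signal, as percent of the solvent control, above the screen mean plus 3 SD, about 149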); settings: S. cerevisiae LAP4-GFP expression, 3 h, at 10 µM, stronger effect = higher value
[5] = yeast AGP1-GFP level changes, GLN3 branch – cell-based, multiplex flow cytometry, S. cerevisiae, primary screen (AID 1887;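 active = GFP signal above the screen-wide mean plus 3 SD, that is over about 124.5% of the solvent control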;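 also: AGP1-GFP fusion strain of S. cerevisiae within a five-strain barcoded multiplex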); settings: 3 h, at 10 µM, stronger effect = higher value
[6] = reduced mouse 2C T cell binding to pMHC/ICAM-1 vesicles – MLPCN validation set, flow cytometry, LFA-1/ICAM-1 modulator project, pilot screen (AID 2523;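 active = response below a set limit, under 55% cells CD8-positive and vesicle-bound, and CD8 cells' 90th-percentile brightness under 279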;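 as to vesicle binding response: mean PE anti-B7-1 fluorescence of CD8+ cells relative to row control; 100% = QL9-loaded vesicles with DMSO vehicle in the same plate row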); settings: 2C mouse CD8+ T cells, at 7 µM, stronger effect = lower value; double positive events: measured here: CD8+/vesicle+ event percentage
[7] = molecular target: Integrin beta-1 (Homo sapiens) + Integrin alpha-4 (Homo sapiens) (UniProt P13612+P05556); experiment: alpha4beta1 integrin LIBS antibody binding reduction – U937 cells, HUTS-21 mAb, flow cytometry, validation set, VLA-4 allosteric modulator project, pilot screen (AID 2674;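 active = inhibition above 50%, about 3 SD of the validation set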;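 also: antibody binding induced by the VLA-4 ligand LDV present at three times its Kd; 0% = LDV ligand with antibody and no compound and 100% = antibody without LDV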); settings: HUTS-21 LIBS mAb binding, at 6.7 µM, stronger effect = higher value, binding induced by LDV ligand
Chain of Integrin beta-1 (Homo sapiens) + Integrin alpha-4 (Homo sapiens) (P05556 whole entry, looked up): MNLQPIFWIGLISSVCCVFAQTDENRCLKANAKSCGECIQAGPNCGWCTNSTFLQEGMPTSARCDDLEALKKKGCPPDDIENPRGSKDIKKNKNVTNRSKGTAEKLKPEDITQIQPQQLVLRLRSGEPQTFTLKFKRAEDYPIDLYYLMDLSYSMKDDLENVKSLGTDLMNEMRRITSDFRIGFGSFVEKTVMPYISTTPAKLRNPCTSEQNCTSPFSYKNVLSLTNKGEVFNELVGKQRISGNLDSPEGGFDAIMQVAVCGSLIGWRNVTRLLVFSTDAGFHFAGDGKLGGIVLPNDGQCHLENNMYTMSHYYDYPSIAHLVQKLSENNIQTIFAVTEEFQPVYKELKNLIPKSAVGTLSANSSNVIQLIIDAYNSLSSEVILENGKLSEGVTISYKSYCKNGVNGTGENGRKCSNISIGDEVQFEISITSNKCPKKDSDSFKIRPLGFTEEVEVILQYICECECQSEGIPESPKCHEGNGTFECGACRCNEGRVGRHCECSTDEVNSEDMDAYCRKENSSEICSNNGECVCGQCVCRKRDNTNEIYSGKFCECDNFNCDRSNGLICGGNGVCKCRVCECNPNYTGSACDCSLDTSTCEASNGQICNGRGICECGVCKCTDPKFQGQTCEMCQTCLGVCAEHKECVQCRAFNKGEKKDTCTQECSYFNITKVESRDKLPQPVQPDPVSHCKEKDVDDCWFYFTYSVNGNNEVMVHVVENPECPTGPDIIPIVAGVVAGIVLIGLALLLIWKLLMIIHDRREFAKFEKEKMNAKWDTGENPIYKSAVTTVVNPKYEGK
Chain of Integrin beta-1 (Homo sapiens) + Integrin alpha-4 (Homo sapiens) (P13612 whole entry, looked up): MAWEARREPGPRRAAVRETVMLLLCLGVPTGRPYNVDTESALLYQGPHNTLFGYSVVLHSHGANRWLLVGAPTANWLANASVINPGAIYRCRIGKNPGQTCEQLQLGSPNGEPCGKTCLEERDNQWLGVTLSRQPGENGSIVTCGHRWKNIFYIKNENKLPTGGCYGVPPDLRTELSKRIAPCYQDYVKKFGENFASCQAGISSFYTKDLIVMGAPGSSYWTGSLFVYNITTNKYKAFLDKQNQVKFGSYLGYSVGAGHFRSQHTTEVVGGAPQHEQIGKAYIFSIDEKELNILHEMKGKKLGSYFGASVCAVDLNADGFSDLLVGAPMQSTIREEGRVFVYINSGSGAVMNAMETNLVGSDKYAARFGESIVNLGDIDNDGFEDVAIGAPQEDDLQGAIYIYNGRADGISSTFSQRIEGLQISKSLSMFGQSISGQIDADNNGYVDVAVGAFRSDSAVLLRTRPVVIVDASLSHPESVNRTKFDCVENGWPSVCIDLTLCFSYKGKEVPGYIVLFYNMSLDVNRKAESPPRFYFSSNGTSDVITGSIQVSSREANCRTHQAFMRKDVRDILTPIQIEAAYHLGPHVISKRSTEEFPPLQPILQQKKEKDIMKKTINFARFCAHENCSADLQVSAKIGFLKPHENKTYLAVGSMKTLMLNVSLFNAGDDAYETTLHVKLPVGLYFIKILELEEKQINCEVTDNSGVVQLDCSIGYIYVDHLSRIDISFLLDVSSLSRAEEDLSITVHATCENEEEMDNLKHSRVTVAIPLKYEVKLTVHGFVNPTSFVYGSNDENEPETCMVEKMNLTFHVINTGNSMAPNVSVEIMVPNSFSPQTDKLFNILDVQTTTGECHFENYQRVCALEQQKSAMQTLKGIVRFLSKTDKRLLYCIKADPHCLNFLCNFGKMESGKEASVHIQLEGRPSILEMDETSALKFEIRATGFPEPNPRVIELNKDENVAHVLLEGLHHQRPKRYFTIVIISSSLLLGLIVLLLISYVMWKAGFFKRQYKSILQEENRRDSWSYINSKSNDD

[8] = calorie-restriction mimetic ROS inhibitors, yeast – validation compound set, pilot screen (AID 2706;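 active = superoxide response below 65% of plate, a cut near 3 SD across the whole screen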;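 also: yeast exposed to compound for one week at 30 degrees C before staining; 100% = mean of all compound wells on the same plate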); settings: S. cerevisiae aging, superoxide DHE fluorescence; at 10 µM, stronger effect = lower value
[9] = molecular target: Beta-adrenergic receptor kinase 1 (Homo sapiens) (UniProt P25098); experiment: GRK2 binders displacing RNA aptamer, biochemical, validation, human GRK2, bead flow cytometry (AID 488806;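 active = aptamer binding inhibition above 30%, about 3 SD of noise from non-fluorescent compounds; inactive = inhibition at or below 30%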); settings: bead-bound GRK2, FAM-aptamer displacement, at 10 µM, stronger effect = higher value
Chain of Beta-adrenergic receptor kinase 1 (Homo sapiens) (P25098 whole entry, looked up): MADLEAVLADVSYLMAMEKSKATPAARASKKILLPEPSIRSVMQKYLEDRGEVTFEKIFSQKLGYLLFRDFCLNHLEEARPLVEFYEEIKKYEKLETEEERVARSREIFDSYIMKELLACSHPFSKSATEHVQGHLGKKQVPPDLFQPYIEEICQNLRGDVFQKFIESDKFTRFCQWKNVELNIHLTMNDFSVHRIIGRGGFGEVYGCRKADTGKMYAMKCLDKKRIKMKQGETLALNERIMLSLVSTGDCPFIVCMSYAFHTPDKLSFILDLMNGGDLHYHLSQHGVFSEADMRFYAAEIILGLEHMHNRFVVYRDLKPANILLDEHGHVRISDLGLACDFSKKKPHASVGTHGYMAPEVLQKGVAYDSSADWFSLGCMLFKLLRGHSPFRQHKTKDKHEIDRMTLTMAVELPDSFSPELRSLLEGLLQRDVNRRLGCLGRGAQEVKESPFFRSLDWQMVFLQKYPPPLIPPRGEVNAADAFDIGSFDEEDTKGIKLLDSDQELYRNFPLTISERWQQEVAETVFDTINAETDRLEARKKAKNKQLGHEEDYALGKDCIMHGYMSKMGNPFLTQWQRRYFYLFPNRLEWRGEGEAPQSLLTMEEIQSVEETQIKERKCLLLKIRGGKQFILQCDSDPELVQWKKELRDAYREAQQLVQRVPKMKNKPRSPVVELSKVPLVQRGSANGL

[10] = molecular target: AP-2 complex subunit beta (Homo sapiens) (UniProt P63010); experiment: beta-arrestin/AP2 interaction blockers – biochemical, validation set, GST-AP2 beads, flow cytometry, pilot screen (AID 504541;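 active = inhibition above 54%, about 3 SD of non-fluorescent compounds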;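 also: AP2 carries R879A mutation and is captured from E. coli lysate; bead-bound FITC arrestin peptide fluorescence measuring arrestin peptide binding to AP2; 0% = DMSO wells and 100% = excess unlabeled arrestin peptide control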); settings: FITC arrestin peptide, at 10 µM, stronger effect = higher value, AP2 beta2 appendage fragment, R879A mutant
Chain of AP-2 complex subunit beta (Homo sapiens) (P63010 whole entry, looked up, the tested form may be a part, one chain of several): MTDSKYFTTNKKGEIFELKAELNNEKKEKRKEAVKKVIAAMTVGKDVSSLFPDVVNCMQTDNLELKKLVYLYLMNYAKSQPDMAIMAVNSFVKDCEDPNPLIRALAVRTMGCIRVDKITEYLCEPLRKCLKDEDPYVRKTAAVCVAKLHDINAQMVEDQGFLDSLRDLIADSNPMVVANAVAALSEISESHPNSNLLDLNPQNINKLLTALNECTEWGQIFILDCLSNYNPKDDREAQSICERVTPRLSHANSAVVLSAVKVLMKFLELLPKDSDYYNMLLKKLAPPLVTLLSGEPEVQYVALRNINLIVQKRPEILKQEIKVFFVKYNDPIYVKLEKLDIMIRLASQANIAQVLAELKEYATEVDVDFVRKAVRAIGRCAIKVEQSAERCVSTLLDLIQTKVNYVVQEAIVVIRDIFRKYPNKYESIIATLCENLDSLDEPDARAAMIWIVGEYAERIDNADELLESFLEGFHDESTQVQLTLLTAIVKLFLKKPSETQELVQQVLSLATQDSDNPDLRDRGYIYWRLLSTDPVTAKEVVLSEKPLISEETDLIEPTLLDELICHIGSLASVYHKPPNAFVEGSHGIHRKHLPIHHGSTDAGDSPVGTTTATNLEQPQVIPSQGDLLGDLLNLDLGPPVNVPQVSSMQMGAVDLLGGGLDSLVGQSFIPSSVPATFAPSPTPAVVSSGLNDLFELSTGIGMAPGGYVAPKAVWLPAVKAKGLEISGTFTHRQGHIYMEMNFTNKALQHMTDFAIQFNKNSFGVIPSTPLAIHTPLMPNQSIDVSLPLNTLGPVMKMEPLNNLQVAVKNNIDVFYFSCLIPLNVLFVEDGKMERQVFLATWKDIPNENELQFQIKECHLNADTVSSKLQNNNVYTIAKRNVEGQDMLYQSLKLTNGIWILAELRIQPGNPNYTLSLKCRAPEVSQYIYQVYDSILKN

[11] = cytosolic pH regulators acting via V-ATPase – S. cerevisiae, pHLuorin, HTS validation (AID 504600; in the data active = response above about 15%;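 also: plate controls were DMSO for no effect and reference compound for full effect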); settings: V-ATPase proton transport, at 10 µM, stronger effect = higher value
[12] = test system: anti-desmoglein-3 scFv antibody binding to human DSG3; experiment: blockers of pathogenic pemphigus antibody–desmoglein-3 binding – biochemical, validation compound set, bead-based, flow cytometry, pilot screen (AID 588368); settings: Protein G beads, DSG3-Fc, scFv-GFP binding, at 10 µM, stronger effect = lower value;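 also: signal is the median channel fluorescence of bead-bound GFP antibody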
[13] = Nile Red efflux blockade in pump-expressing yeast – validation compound set, multiplex, phenotypic, pilot screen (AID 588506;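 active = efflux inhibition above 0.42, the validation set average plus 4 SD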;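 also: Nile Red retained in cells so higher fluorescence means more efflux inhibition; 0 = negative control wells and 1 = enniatin B 25 µM full block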); settings: S. cerevisiae pump-expressing triplex, Nile Red efflux flow cytometry; at 10 µM; stronger effect = higher value; the pumps come from Candida albicans
[14] = molecular target: ATP-binding cassette sub-family B member 6 (Homo sapiens) (UniProt Q9NP58); experiment: blockers of ABCB6-driven porphyrin uptake – K562-ABCB6 cells, flow cytometry, validation set, pilot screen (AID 588550;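 active = inhibition above the screen-wide mean plus 3 SD, about 51%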;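 also: 0% = DMSO wells and 100% = benzethonium chloride 70 µM positive control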); settings: K562-ABCB6 porphyrin accumulation, 1 h, at 10 µM, stronger effect = higher value
Chain of ATP-binding cassette sub-family B member 6 (Homo sapiens) (Q9NP58 whole entry, looked up): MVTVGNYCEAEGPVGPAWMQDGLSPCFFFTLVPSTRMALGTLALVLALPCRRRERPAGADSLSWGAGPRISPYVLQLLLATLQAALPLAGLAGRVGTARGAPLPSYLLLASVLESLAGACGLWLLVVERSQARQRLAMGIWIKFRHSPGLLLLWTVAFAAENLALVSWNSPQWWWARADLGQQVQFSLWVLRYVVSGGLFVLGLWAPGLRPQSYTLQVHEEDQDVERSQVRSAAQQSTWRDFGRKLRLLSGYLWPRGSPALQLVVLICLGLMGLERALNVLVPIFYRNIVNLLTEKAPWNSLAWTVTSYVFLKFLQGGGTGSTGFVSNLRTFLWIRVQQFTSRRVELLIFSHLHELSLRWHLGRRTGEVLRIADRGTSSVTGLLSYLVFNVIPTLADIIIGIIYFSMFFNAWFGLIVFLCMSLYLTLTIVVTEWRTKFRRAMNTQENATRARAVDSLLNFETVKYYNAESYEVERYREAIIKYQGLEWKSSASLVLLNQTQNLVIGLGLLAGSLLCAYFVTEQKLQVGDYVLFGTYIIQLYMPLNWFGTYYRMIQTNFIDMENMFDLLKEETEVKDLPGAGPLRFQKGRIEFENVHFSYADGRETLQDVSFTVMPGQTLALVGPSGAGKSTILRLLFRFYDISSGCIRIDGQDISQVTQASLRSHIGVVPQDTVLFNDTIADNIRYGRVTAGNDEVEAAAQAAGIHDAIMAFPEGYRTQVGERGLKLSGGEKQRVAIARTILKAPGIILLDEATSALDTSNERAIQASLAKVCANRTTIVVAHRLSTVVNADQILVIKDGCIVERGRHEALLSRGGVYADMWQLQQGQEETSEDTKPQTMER

[15] = AML differentiation inducers, ER-HoxA9 marrow cells – cell-based, GFP/MAC1 double positive, flow cytometry, validation set, primary screen (AID 588685;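 active = differentiation response of at least 50%, scaled between solvent and reference control, from cells with both markers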;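 also: compound exposure lasts four days before antibody staining and flow analysis; 0% = DMSO wells and 100% = 5 µM fulvestrant positive control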); settings: stronger effect = higher value, normalized: vehicle 0, fulvestrant 100

CC(=O)NC1C(OCCOc2ccc(Cl)cc2Cl)OC(COC(C)=O)C(OC(C)=O)C1OC(C)=O (stereo not drawn)
55.1%: double positive events [6]
inactive: percent of DMSO control GFP [1] 103% | GFP response vs DMSO [2] 102% | percent response of DMSO control [3] 108% | GFP response vs DMSO [4] 91.3% | GFP response, % of DMSO [5] 94.5% | vesicle binding response [6] 168% | inhibition [7] 16.6% | superoxide response (% of plate) [8] 108% | aptamer binding inhibition [9] 3% | inhibition [10] 8.3% | response [11] -6.83% | binding (% of control) [12] 101% | efflux inhibition (fraction of control) [13] -0.2 | inhibition [14] 9% | differentiation response [15] 20.8%

CC[C@]1(O)C[C@@H]2CN(CCc3c([nH]c4ccccc34)[C@@](C(=O)OC)(c3cc4c(cc3OC)N(C)[C@H]3[C@@](O)(C(=O)OC)[C@H](OC(C)=O)[C@]5(CC)C=CCN6CC[C@]43[C@@H]65)C2)C1
55.4%: double positive events [6]
inactive: percent of DMSO control GFP [1] 102% | GFP response vs DMSO [2] 101% | percent response of DMSO control [3] 101% | GFP response vs DMSO [4] 92.3% | GFP response, % of DMSO [5] 99% | vesicle binding response [6] 153% | inhibition [7] 23.1% | superoxide response (% of plate) [8] 86.7% | aptamer binding inhibition [9] -13% | inhibition [10] -7.9% | response [11] 1.26% | binding (% of control) [12] 111% | inhibition [14] 8% | differentiation response [15] 3.03%
active: efflux inhibition (fraction of control) [13] 0.59

CC(C)OC(=O)CC1C(=O)NCCN1C(=S)NC(=O)c1cccs1 (stereo not drawn)
inactive: percent of DMSO control GFP [1] 98.1% | GFP response vs DMSO [2] 86.7% | percent response of DMSO control [3] 107% | GFP response vs DMSO [4] 98.4% | GFP response, % of DMSO [5] 107% | vesicle binding response [6] 190% | inhibition [7] 10% | superoxide response (% of plate) [8] 87.2% | aptamer binding inhibition [9] -2% | inhibition [10] -4.49% | response [11] 2.24% | binding (% of control) [12] 104% | efflux inhibition (fraction of control) [13] -0.2 | inhibition [14] 8% | differentiation response [15] 0%
63.2%: double positive events [6]

CC(=O)O[C@H]1CSC[C@H]1NC(=O)c1ccccc1
inactive: percent of DMSO control GFP [1] 101% | GFP response vs DMSO [2] 91.8% | percent response of DMSO control [3] 106% | GFP response vs DMSO [4] 102% | GFP response, % of DMSO [5] 101% | vesicle binding response [6] 233% | inhibition [7] -7.7% | superoxide response (% of plate) [8] 104% | aptamer binding inhibition [9] -6% | inhibition [10] -16.1% | response [11] -9.38% | binding (% of control) [12] 102% | efflux inhibition (fraction of control) [13] -0.28 | inhibition [14] 12% | differentiation response [15] -13.1%
60.9%: double positive events [6]

CN(Cc1ccccc1)CC(O)COc1ccc(CNCc2cccnc2)cc1 (stereo not drawn)
inactive: percent of DMSO control GFP [1] 101% | GFP response vs DMSO [2] 102% | percent response of DMSO control [3] 103% | GFP response vs DMSO [4] 91.3% | GFP response, % of DMSO [5] 100% | vesicle binding response [6] 211% | inhibition [7] -1.17% | superoxide response (% of plate) [8] 93.8% | aptamer binding inhibition [9] -6% | inhibition [10] -7.34% | response [11] 2.19% | binding (% of control) [12] 105% | efflux inhibition (fraction of control) [13] -0.16 | inhibition [14] 9% | differentiation response [15] 24%
56.7%: double positive events [6]

CC(=O)OCC(=O)C1=CCC2C3CCC4=CC(=O)C=CC4(C)C3(F)C(OC(C)=O)CC12C (stereo not drawn)
59%: double positive events [6]
inactive: percent of DMSO control GFP [1] 99.8% | GFP response vs DMSO [2] 101% | percent response of DMSO control [3] 106% | GFP response vs DMSO [4] 84.3% | GFP response, % of DMSO [5] 105% | vesicle binding response [6] 180% | inhibition [7] 6.29% | superoxide response (% of plate) [8] 87.6% | aptamer binding inhibition [9] 7% | inhibition [10] -3.56% | response [11] 6.47% | binding (% of control) [12] 96.2% | efflux inhibition (fraction of control) [13] 0.18 | inhibition [14] 9% | differentiation response [15] -11.5%

CC1=CC2(O)OCCN(CCO)C2=CC1=O (stereo not drawn)
56.9%: double positive events [6]
inactive: percent of DMSO control GFP [1] 103% | GFP response vs DMSO [2] 102% | percent response of DMSO control [3] 101% | GFP response vs DMSO [4] 93.3% | GFP response, % of DMSO [5] 97.9% | vesicle binding response [6] 162% | inhibition [7] -12.4% | superoxide response (% of plate) [8] 103% | aptamer binding inhibition [9] 2% | inhibition [10] -3.8% | response [11] -1.28% | binding (% of control) [12] 102% | efflux inhibition (fraction of control) [13] 0.29 | inhibition [14] 7% | differentiation response [15] 3.03%

CC(O)Cn1cnc2c1c(=O)n(C)c(=O)n2C (stereo not drawn)
inactive: percent of DMSO control GFP [1] 95.1% | GFP response vs DMSO [2] 93.8% | percent response of DMSO control [3] 111% | GFP response vs DMSO [4] 94.3% | GFP response, % of DMSO [5] 98.7% | vesicle binding response [6] 150% | inhibition [7] 4.42% | superoxide response (% of plate) [8] 105% | aptamer binding inhibition [9] 0% | inhibition [10] -14.4% | response [11] 0.41% | binding (% of control) [12] 101% | efflux inhibition (fraction of control) [13] -0.24 | inhibition [14] 4% | differentiation response [15] -14.7%
50%: double positive events [6]

COc1ccccc1C1C(C#N)=C(N)Oc2c1oc(CO)cc2=O (stereo not drawn)
52%: double positive events [6]
inactive: percent of DMSO control GFP [1] 102% | GFP response vs DMSO [2] 96.9% | percent response of DMSO control [3] 111% | GFP response vs DMSO [4] 103% | GFP response, % of DMSO [5] 107% | vesicle binding response [6] 174% | inhibition [7] -11.4% | superoxide response (% of plate) [8] 103% | aptamer binding inhibition [9] 2% | inhibition [10] -6.41% | response [11] 2.3% | binding (% of control) [12] 95.9% | efflux inhibition (fraction of control) [13] 0.03 | inhibition [14] 9% | differentiation response [15] -11.5%

Cn1c(=O)c2c(ncn2CC(O)CO)n(C)c1=O (stereo not drawn)
53.8%: double positive events [6]
inactive: percent of DMSO control GFP [1] 100% | GFP response vs DMSO [2] 99.9% | percent response of DMSO control [3] 93.9% | GFP response vs DMSO [4] 104% | GFP response, % of DMSO [5] 99.4% | vesicle binding response [6] 114% | inhibition [7] 11.9% | superoxide response (% of plate) [8] 93.5% | aptamer binding inhibition [9] 2% | inhibition [10] -7.53% | response [11] -0.09% | binding (% of control) [12] 81.7% | efflux inhibition (fraction of control) [13] 0.22 | inhibition [14] 9% | differentiation response [15] -8.27%

COc1ccc2nc(NC(=O)Nc3ccccc3)sc2c1
inactive: percent of DMSO control GFP [1] 105% | GFP response vs DMSO [2] 96.9% | percent response of DMSO control [3] 111% | GFP response vs DMSO [4] 89.3% | GFP response, % of DMSO [5] 96% | vesicle binding response [6] 173% | inhibition [7] 10% | superoxide response (% of plate) [8] 92.7% | aptamer binding inhibition [9] -1% | inhibition [10] 0.98% | binding (% of control) [12] 95.7% | efflux inhibition (fraction of control) [13] -0.47 | inhibition [14] 1% | differentiation response [15] -22.8%
50.6%: double positive events [6]
active: response [11] 70.8%

CCOc1cc(C)cc2oc(=O)cc(-c3ccccc3)c12
54.7%: double positive events [6]
inactive: percent of DMSO control GFP [1] 99.5% | GFP response vs DMSO [2] 105% | percent response of DMSO control [3] 92% | GFP response vs DMSO [4] 123% | GFP response, % of DMSO [5] 92.8% | vesicle binding response [6] 138% | inhibition [7] -5.84% | superoxide response (% of plate) [8] 88.9% | aptamer binding inhibition [9] 4% | inhibition [10] 14.1% | response [11] 8.03% | binding (% of control) [12] 102% | efflux inhibition (fraction of control) [13] 0.18 | inhibition [14] 5% | differentiation response [15] -16.4%

CCOC(=O)NN1C(=O)c2ccccc2NC1c1ccc(OC)c(OC)c1 (stereo not drawn)
64.4%: double positive events [6]
inactive: percent of DMSO control GFP [1] 95.1% | GFP response vs DMSO [2] 103% | percent response of DMSO control [3] 95.9% | GFP response vs DMSO [4] 103% | GFP response, % of DMSO [5] 99.6% | vesicle binding response [6] 121% | inhibition [7] 7.22% | superoxide response (% of plate) [8] 99.5% | aptamer binding inhibition [9] 2% | inhibition [10] -4.55% | response [11] -6.37% | binding (% of control) [12] 102% | efflux inhibition (fraction of control) [13] -0.05 | inhibition [14] 14% | differentiation response [15] 46.6%
